Screening data as filed in PubChem BioAssay.
Rows were chosen to be rich in hits. Some 9.4% of all compounds tested hit in one or more screens of this group.
FLuc modulator – firefly luciferase modulation, counter-screen for miR-21 project | purified FLuc, Km substrates, luminescence inhibition | 360,000 tested, 6.9% active | AID 588342 | Potency, µM (titrated, usually from 57.5 µM), for inactives: at the highest dose activity change, negative = inhibition, most hits filed as inhibitors;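 note: plate controls were vehicle for no effect and reference inhibitor for full effect; nearly all actives have a fitted effect of over 55% in size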
Target sequence (P08659 whole entry, looked up): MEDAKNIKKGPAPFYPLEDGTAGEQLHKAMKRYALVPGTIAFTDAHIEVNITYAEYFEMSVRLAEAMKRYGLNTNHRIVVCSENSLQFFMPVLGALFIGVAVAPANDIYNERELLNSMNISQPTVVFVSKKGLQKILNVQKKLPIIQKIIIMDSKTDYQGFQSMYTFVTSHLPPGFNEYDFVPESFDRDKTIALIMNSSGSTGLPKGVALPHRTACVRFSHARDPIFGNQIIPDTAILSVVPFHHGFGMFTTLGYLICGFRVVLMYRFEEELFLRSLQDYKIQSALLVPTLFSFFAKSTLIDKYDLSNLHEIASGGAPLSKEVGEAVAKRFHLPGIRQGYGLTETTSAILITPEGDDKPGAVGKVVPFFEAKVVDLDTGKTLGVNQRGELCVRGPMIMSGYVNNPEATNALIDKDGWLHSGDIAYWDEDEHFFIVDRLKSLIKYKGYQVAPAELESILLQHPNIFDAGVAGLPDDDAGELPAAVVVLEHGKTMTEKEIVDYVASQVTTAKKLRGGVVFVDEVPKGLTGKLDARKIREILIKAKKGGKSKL
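Purified P. pyralis luciferase, 10 nM final, with Km-level 10 uM D-luciferin and 10 uM ATP in 50 mM Tris acetate pH 7.5, 10 mM Mg acetate, 0.01% Tween-20, 0.05% BSA; 6-point qHTS titration about 60 µM downward; luminescence read.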
Rab9 promoter act – Rab9 promoter activation; Huh7 Rab9 promoter-luciferase reporter, luminescence, 24 h; Potency, µM (series often up to 9.22 µM), without a hit: at the highest dose activation, negative = inhibition, most hits filed as activators; 320,000 tested, 2.8% active; AID 485297; note: % of control where 0% means no effect; nearly all actives have a fitted effect of over 60% in size
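Huh7 cells stably carrying Rab9 promoter–luciferase reporter, plated 1500 cells/well, compound added after 2 h and incubated 24 h at 37 °C; luciferase luminescence then read after 10 min with detection reagent.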
SMN2 splice enh – increases expression of the SMN2 splice variant; HEK293 SMN2-luciferase splicing reporter, luminescence, 30-36 h; 210,000 tested, 2.8% active; AID 1458; Potency, µM (doses to about 46.1 µM), for the others: top-dose activity change, positive = activation, hits mostly activators; note: % of control where 0% means no effect; nearly all actives have a fitted effect of over 55% in size
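qHTS luciferase splicing reporter: luminescence rises when SMN2 exon 7 is included in transfected HEK293 cells. Compound exposure lasted 30-36 h at 37C, with 4.5 mM final sodium butyrate as control, followed by a ONE-Glo read.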
NPC1 prom act – activators of NPC1 promoter | Potency, µM (highest dose often 9.22 µM), inactives show at the highest dose activation, most hits filed as activators | Huh7 NPC1 promoter luciferase reporter, 24 h | 320,000 tested, 2.4% active; note: % of control where 0% means no effect; nearly all actives have a fitted effect of over 60% in size
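NPC1 promoter–luciferase Huh7 cells; 24 h compound; luminescence.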
ELG1 repair inh – inhibitors of ELG1-dependent DNA repair in HEK293T cells; HEK293T ELG1-luciferase reporter, luminescence, 16 h; DNA damage induced by 5-fluorouridine; 330,000 tested, 2.3% active; Potency, µM (highest dose often 46.1 µM), for inactives: at the highest dose activity change, negative = inhibition, actives largely listed as inhibitors; note: % is set by controls: 0 for no effect and ±100 for the full control effect; nearly all actives have a fitted effect of over 55% in size
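DMSO vehicle served as the neutral condition. Each well held 2,000 cells given 5-fluorouridine plus compound; after 16 hr at 37 °C/5% CO2, ONE-Glo was added and luciferase measured 30 min later.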
ELG1 genotox – inducers of genotoxicity in HEK293T ELG1-luciferase cells | 330,000 tested, 1.3% active | HEK293T ELG1-luciferase reporter, luminescence, 16 h | Potency, µM (doses to about 46 µM), for inactives: top-dose activity change, positive = activation, hits mostly activators; note: % of control where 0% means no effect; nearly all actives have a fitted effect of over 60% in size
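DMSO vehicle served as control against compound-treated ELG1-luciferase HEK293T cells; exposure lasted 16 hr at 37 °C and 5% CO2, followed by ONE-Glo luminescence detection after 30 min.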
* marks the source's active call; other numbers are inactive results; u = inconclusive; x = no result shown; [ ] = remark or other dose. Calls come from the whole dose curve; as a rule, active = well fitted curve in the direction sought with a large enough effect; inconclusive = small, poorly fitted or top-dose-only effect, or another doubt; inactive = no such curve, though single readings can be large; an effect the other way counts as inactive or inconclusive. Potency is the fitted concentration of half-maximal effect.

SMILES	FLuc modulator	Rab9 promoter act	SMN2 splice enh	NPC1 prom act	ELG1 repair inh	ELG1 genotox
Cc1cc(NS(=O)(=O)c2ccc(NC(=O)/C=C/c3ccc(Br)cc3)cc2)no1	19µM*	-2%	x	-6%	-13%	5%
O=Cc1cn(-c2ccccc2)nc1-c1cccnc1	u	-7%	12%	-1%	4%	1%
COc1cccc(-c2nnn(CC(=O)N3CCCCC3)n2)c1	-19%	30%	x	12%	u	12%
CCc1ccc2oc(-c3cc(N)ccc3O)nc2c1	0.34µM*	4.5µM*	25µM*	3.2µM*	u	22%
O=C(Nc1cc(S(=O)(=O)N2CCOCC2)ccc1N1CCCCC1)c1ccccc1	3%	-6%	x	-3%	u	-9%
Cc1ccc(S(=O)(=O)N2CCOCC2)cc1NC(=O)CNCc1ccc(Cl)cc1Cl	x	x	x	x	23µM*	-8%
CCCN1Cc2cccc(C(=O)Nc3ccc(C(C)=O)cc3)c2C1=O	-8%	x	4%	x	x	x
CCOc1ccc(NC(=O)c2ccc(-c3cccc(Cl)c3C)o2)cc1	-17%	x	8%	x	x	x
O=C(Nc1ccc(F)c(F)c1)NC1CCCCC1	15µM*	u	4.5µM*	u	u	9%
Cc1cccn2c(=O)cc(COc3ccc(NC(=O)C(C)C)cc3)nc12	-6%	x	x	x	x	x
Cc1nn(-c2ccccc2)c2c1cc1c(=O)n(C)c(=O)nc-1n2-c1cccc(Cl)c1	1%	x	6%	x	x	x
Cc1ccc(-c2nc(C)c(CCNC(=O)c3ccco3)s2)cc1	17µM*	x	x	x	x	x
COc1ccc2oc(=Nc3cccc(F)c3)c(C(N)=O)cc2c1	0%	2%	-5%	-10%	-10%	2%
NC(=O)[C@H]1CC2(CC(c3cccc(NC(=O)COc4ccc(Cl)cc4)c3)=NO2)CN1C(=O)c1ccc(Cl)cc1 (stereo not given in full)	7.6µM*	-5%	x	0%	u	-17%
COc1cccc2c1CCc1c-2nc2ccccc2c1C(=O)O	0.95µM*	u	x	u	u	u
c1ccc2c(c1)oc1c(Nc3ccc4c(c3)OCO4)ncnc12	2.1µM*	1µM*	u	1.4µM*	u	5.8µM*
Cc1ccsc1C(=O)OCC(=O)NC1CCCC1	21µM*	u	x	u	u	u
COc1ccc(/C(N)=N/OC(=O)C2CCCCC2)cc1	8.5µM*	u	x	2.8µM*	u	8.2µM*
COc1ccc(CCNC(=O)c2cc(-c3ccccc3)on2)cc1OC	0%	13%	-11%	1%	9%	5%
Cn1nnnc1SCCCNCc1ccc(-c2ccc(Br)cc2)o1	-13%	x	x	x	x	x
C/C(=N/Nc1nc(-c2ccc(Cl)cc2)cs1)c1cccs1	15µM*	u	u	18%	u	17%
C=CCn1c(C)cc(C(=O)CSc2nc(N)cc(N)n2)c1C	21µM*	21%	-1%	1%	0%	3%
CC(C)Oc1ccc(C2CC(=O)N(c3ccc(C(=O)O)cc3)C2=O)cc1 (stereo not given)	-7%	0%	x	-2%	10%	0%
CCc1ccccc1N(C)C(=O)c1nn(C)c2c1CSc1ccccc1-2	-3%	x	x	x	x	x
O=C(COC(=O)c1c(F)cccc1Cl)NC1CCCCC1	15µM*	u	x	u	u	u
SMILES	FLuc modulator	Rab9 promoter act	SMN2 splice enh	NPC1 prom act	ELG1 repair inh	ELG1 genotox
Cc1[nH]n(-c2ccccc2)c(=O)c1/C=N/Nc1nncc(-c2ccccc2)n1	13µM*	-36%	-83%	-14%	u	u
Cc1cccc(N(C)C(=O)C2CCC(CNS(=O)(=O)c3cccc4nsnc34)CC2)c1 (stereo not given)	-3%	x	-40%	x	x	x
S=C(N/N=C/c1ccc2ncccc2c1)Nc1cccnc1	6.7µM*	-5%	-10%	-12%	-6%	-6%
O=C(COCC(=O)N/N=C/c1ccccc1F)N/N=C/c1ccccc1F	u	13%	8%	0%	10%	1%
CCCCN(Cc1cccs1)S(=O)(=O)c1cc(-c2cc(C)no2)ccc1C	-12%	x	x	x	x	x
CN(C)S(=O)(=O)n1cc(/C=C(\NC(=O)c2ccccc2Cl)C(=O)NCCCn2ccnc2)c2ccccc21	u	-5%	12%	-6%	21µM*	-10%
COc1cc(SC)ccc1C(=O)Nc1ccc(S(=O)(=O)N2CCCC2)cc1	-7%	-4%	-20%	0%	8%	18%
Cc1ccc(S(=O)(=O)O[C@@H]2[C@H]([C@@H]3COC(C)(C)O3)O[C@H]3OC(C)(C)O[C@@H]32)cc1	x	x	2%[9.22 µM]	x	x	x
Cc1ccc(Nc2nc(N)nc(-c3oc4ccccc4c3C)n2)cc1	7.6µM*	-1%	13µM*	u	u	9.2µM*
COc1c(O)cc2oc(-c3ccc(O)cc3)cc(=O)c2c1O	0.85µM*	u	x	u	u	9.2µM*
O=C(O)c1cccc(Cn2c(Cl)c(/C=N/NC(=O)c3ccccc3O)sc2=O)c1	19µM*	4%	x	2%	1%	1%
OCCNc1ncnc2ccc(Br)cc12	-1%	2%	x	16%	9.2µM*	-7%
CCOC(=O)c1cc(-c2ccc(OC)cc2)n(CCC(=O)NCCc2ccc(OCC)c(OCC)c2)c1C	-1%	x	x	x	x	x
Cc1ccc(NC(=O)CCc2nnc3n(CC(C)C)c(=O)c4ccccc4n23)cc1C	3%	x	14%	x	x	x
Cn1ncc2c(Nc3ccc4ccccc4c3)ncnc21	11µM*	3.2µM*	x	u	u	u
COc1ccccc1/C=C/C(=O)Nc1ccc(N2CCOCC2)cc1	-6%	0%	-3%	-37%	25%	5%
O=C(NC(=S)NC1CCCC1)c1ccccc1	17µM*	u	x	u	u	u
Cc1cc(C)cc(NC(=O)C2CCCN(c3ncccn3)C2)c1 (stereo not given)	-2%	-1%	x	-2%	-5%	-10%
Cc1cccc(OC(=O)c2cc(-c3ccc4c(c3)OCCO4)on2)c1C	5.4µM*	x	x	x	x	x
C[C@H]1O[C@@H](O[C@H]2[C@@H](O)C[C@H](O[C@H]3[C@@H](O)C[C@H](O[C@H]4CC[C@@]5(C)[C@H](CC[C@@H]6[C@@H]5C[C@@H](O)[C@]5(C)[C@@H](C7=CC(=O)OC7)CC[C@]65O)C4)O[C@@H]3C)O[C@@H]2C)C[C@H](O)[C@@H]1O	2%	-66%	x	-50%	0.16µM*	-16%
COc1ccc(-c2c3c(=O)n(C)c(=O)n(C)c3c3c(-c4ccc(C)cc4)nc4ccccc4n23)cc1	-2%	x	-8%	x	x	x
CCC(=O)Nc1cccc(NC(=S)NC(=O)c2ccccc2C)c1	15µM*	u	18%	u	u	0%
